High-throughput results: PubChem BioAssay, several laboratories
Neddyl block = cullin neddylation inhibition. P61081+Q13564. TR-FRET cullin neddylation, biochemical. calls only at 25 µM. 0.58% of 360,000 active. AID 651699; in the data active = inhibition above about 36%
Target sequence (P61081 whole entry, looked up): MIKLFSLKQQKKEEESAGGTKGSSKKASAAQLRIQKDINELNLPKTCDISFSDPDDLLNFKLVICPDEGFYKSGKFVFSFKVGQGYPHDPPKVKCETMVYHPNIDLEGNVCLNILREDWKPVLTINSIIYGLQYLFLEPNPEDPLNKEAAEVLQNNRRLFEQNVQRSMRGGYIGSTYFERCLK
Target sequence (Q13564 whole entry, looked up): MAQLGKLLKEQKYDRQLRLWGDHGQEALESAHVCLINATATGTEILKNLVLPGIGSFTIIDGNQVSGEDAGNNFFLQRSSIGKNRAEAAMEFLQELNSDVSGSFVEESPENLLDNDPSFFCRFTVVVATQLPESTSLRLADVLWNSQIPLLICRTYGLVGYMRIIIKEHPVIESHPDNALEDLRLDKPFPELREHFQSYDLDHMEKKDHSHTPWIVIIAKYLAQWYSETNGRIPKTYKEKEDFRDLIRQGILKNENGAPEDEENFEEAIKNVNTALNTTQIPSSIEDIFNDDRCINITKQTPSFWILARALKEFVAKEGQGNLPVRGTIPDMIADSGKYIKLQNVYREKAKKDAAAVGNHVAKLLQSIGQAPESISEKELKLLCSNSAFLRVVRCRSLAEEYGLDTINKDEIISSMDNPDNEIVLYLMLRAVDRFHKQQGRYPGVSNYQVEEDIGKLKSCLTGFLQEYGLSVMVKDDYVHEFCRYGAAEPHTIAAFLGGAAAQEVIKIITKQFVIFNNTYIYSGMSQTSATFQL
MBD2 DNA inh = blocks human MBD2 binding to methylated DNA | inhibition, % at 4.4 µM | TR-FRET, MBD2 binding to methylated oligonucleotide | 0.31% of 370,000 active | AID 686964; in the data active = inhibition above about 13%
Rin1-Abl PPI inh = inhibitors of human Rin1-Abl protein interaction; P00519+Q13671; TR-FRET Rin1/Abl binding, biochemical; inhibition, % at 7.35 µM; 0.4% of 360,000 active; in the data active = inhibition above about 5%, passing the limit was not always enough
LEDGF integ inh = blocks HIV-1 LEDGF/p75-dependent DNA integration. TR-FRET IN-LEDGF/p75 DNA integration, Eu/Cy5. inhibition, % at 3.7 µM. 0.64% of 370,000 active;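 active = inhibition above the screen-wide mean plus 3 SD, cut at about 13% in these data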;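 note: signal is the Cy5 over europium emission ratio at 671 and 618 nm; 0% = plate median of compound wells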
UHRF1 binding = human UHRF1 methylated DNA binding inhibitors; inhibition, % at 4.4 µM; 0.75% of 370,000 active; Q96T88; UHRF1 binding to methylated oligo, TR-FRET; in the data active = inhibition above about 21%;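 note: UHRF1 SRA domain binding a hemimethylated CpG hairpin DNA probe; 0% = median of test compound wells and 100% = reference inhibitor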
KLK7 zymogen act = activates the human kallikrein-7 zymogen | P49862 | purified proKLK7, EDANS-DABCYL substrate fluorescence; 100% is mature enzyme control, 0% vehicle | activation, % at 7 µM | 0.9% of 370,000 active;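 active = activation above the mean of all tested compounds plus 3 SD, computed per campaign excluding outliers beyond control limits, cut at about 13% in these data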
* = called active by the depositor. Only some compounds are listed: those with a hit (about 3.1% of all), similar ones and a draw of the others.

Results for COc1cc(/C=N/NC(=O)c2cc(O)cc(O)c2)ccc1OC(=O)c1ccccc1 ?
Neddyl block: inactive; MBD2 DNA inh: 9.7; Rin1-Abl PPI inh: 6.1; LEDGF integ inh: 8.9; UHRF1 binding: 27.7*; KLK7 zymogen act: 0.0

How did O=C(Nc1ccccn1)C1CCN(S(=O)(=O)c2ccc(Cl)cc2)CC1 do in these assays?
Neddyl block: inactive; MBD2 DNA inh: 1.7; Rin1-Abl PPI inh: -0.2; LEDGF integ inh: 4.2; UHRF1 binding: 2.9; KLK7 zymogen act: -0.1

How did COc1cccc(NC(=O)N2CC[C@@H]3[C@H]2c2cc(-c4cccc(C#N)c4)ccc2N(C)[C@@H]3CO)c1 do in these assays?
MBD2 DNA inh: -0.2; LEDGF integ inh: -5.9; UHRF1 binding: 0.8; KLK7 zymogen act: -6.8

What do the screens show for `O=C(N/N=C/c1cccnc1)c1cccc(N2CCCC2=O)c1`?
Neddyl block: inactive; MBD2 DNA inh: 6.9; Rin1-Abl PPI inh: 0.9; LEDGF integ inh: -7.3; UHRF1 binding: 3.2; KLK7 zymogen act: -0.2

What do the screens show for `CC(CCc1ccccc1)NC(=O)CN1C(=O)NC2(CCCCC2)C1=O` (stereo not drawn)?
Neddyl block: inactive; MBD2 DNA inh: 8.4; Rin1-Abl PPI inh: -0.4; LEDGF integ inh: -1.2; UHRF1 binding: 1.5; KLK7 zymogen act: 0.1

What do the screens show for `O=C(NCC1COc2ccccc2O1)c1ccc(NC(=O)C(Cl)Cl)cc1` (stereo not drawn)?
MBD2 DNA inh: -3.9; LEDGF integ inh: 1.3; UHRF1 binding: 0.3; KLK7 zymogen act: 0.1

Results for CN1C(=O)N(CC(=O)N2CCN(c3ccccc3F)CC2)C(=O)C12CCCCC2 ?
Neddyl block: inactive; MBD2 DNA inh: -1.1; Rin1-Abl PPI inh: 2.1; LEDGF integ inh: 5.4; UHRF1 binding: 0.3; KLK7 zymogen act: -0.1

Results for CSc1ccccc1NC(=O)c1cc2c(=O)n3ccccc3nc2s1 ?
Neddyl block: active; MBD2 DNA inh: 4.9; Rin1-Abl PPI inh: -3.3; LEDGF integ inh: -5.6; UHRF1 binding: -3.2; KLK7 zymogen act: 0.2

How did CCOc1ccc(/C=C2\SC(=S)N(CC(=O)N(CCO)C(C)(C)C)C2=O)cc1 do in these assays?
Neddyl block: inactive; MBD2 DNA inh: 4.3; Rin1-Abl PPI inh: -1.2; LEDGF integ inh: -1.8; UHRF1 binding: 34.7*; KLK7 zymogen act: -1.2

Results for CCCC1OC23CCCCC2C(C#N)(C(=N)O3)C1(C#N)C#N (stereo not drawn) ?
MBD2 DNA inh: 5.5; Rin1-Abl PPI inh: 2.8; LEDGF integ inh: 0.1; UHRF1 binding: 7.3; KLK7 zymogen act: 2.1

How did O=C(O)CCn1c(-c2ccccc2)cc2ccccc21 do in these assays?
Neddyl block: active; MBD2 DNA inh: -2.7; Rin1-Abl PPI inh: -0.3; LEDGF integ inh: 0.4; UHRF1 binding: -1.5; KLK7 zymogen act: -0.1

How did COC(=O)/C=c1/s/c(=C(/C#N)C(=O)N2CCOCC2)n(-c2ccccc2)c1=O do in these assays?
Neddyl block: inactive; MBD2 DNA inh: 1.9; Rin1-Abl PPI inh: 0.1; LEDGF integ inh: -1.5; UHRF1 binding: 79.8*; KLK7 zymogen act: -0.2

How did Cc1ccc(C(=O)Nc2ccc(C(=O)O)cc2NC(=O)c2ccc(C)cc2)cc1 do in these assays?
Neddyl block: inactive; MBD2 DNA inh: 2.3; Rin1-Abl PPI inh: -1.2; LEDGF integ inh: 26.7*; UHRF1 binding: -0.5; KLK7 zymogen act: -0.6

What do the screens show for `CCN(CC)CCN(Cc1cc2cc3c(cc2[nH]c1=O)OCO3)C(=S)NCc1ccco1`?
Neddyl block: inactive; MBD2 DNA inh: -3.0; Rin1-Abl PPI inh: 0.9; LEDGF integ inh: -3.1; UHRF1 binding: -0.6; KLK7 zymogen act: 0.3

What do the screens show for `O=C(N/N=C/c1ccc(N2CCOCC2)cc1)c1ccc(O)cc1`?
Neddyl block: inactive; MBD2 DNA inh: -1.1; Rin1-Abl PPI inh: -2.2; LEDGF integ inh: -0.3; UHRF1 binding: -4.5; KLK7 zymogen act: -4.0

Results for COC(=O)c1ccccc1NC(=O)C(=O)NCc1ccncc1 ?
Neddyl block: inactive; MBD2 DNA inh: 1.2; Rin1-Abl PPI inh: 0.2; LEDGF integ inh: 1.8; UHRF1 binding: 42.0*; KLK7 zymogen act: -0.1

What do the screens show for `CCOC(=O)c1c(C)oc2ccc(NS(=O)(=O)c3ccc4c5c(cccc35)C(=O)N4)cc12`?
Neddyl block: inactive; MBD2 DNA inh: 0.6; Rin1-Abl PPI inh: -2.7; LEDGF integ inh: -2.1; UHRF1 binding: -1.4; KLK7 zymogen act: 2.6

How did COc1ccccc1CC(=O)Nc1ccc(O)cc1C(=O)O do in these assays?
Neddyl block: active; MBD2 DNA inh: -1.1; Rin1-Abl PPI inh: 0.9; LEDGF integ inh: -2.5; UHRF1 binding: 2.5; KLK7 zymogen act: -3.4

How did Cc1cc(NC(=O)CSc2ccc3nnc(-c4ccccn4)n3n2)no1 do in these assays?
Neddyl block: active; MBD2 DNA inh: -4.1; Rin1-Abl PPI inh: 0.7; LEDGF integ inh: -3.1; UHRF1 binding: -2.0; KLK7 zymogen act: 2.0

Results for O=C(Nc1ccc(N2CCN(C(=O)c3ccco3)CC2)cc1)c1ccc(Br)cc1 ?
Neddyl block: inactive; MBD2 DNA inh: -1.4; Rin1-Abl PPI inh: 0.1; LEDGF integ inh: 0.1; UHRF1 binding: 70.4*; KLK7 zymogen act: -0.3

Results for CCCc1cc(=O)n2c(nc3ccccc32)[nH]1 ?
Neddyl block: active; MBD2 DNA inh: 1.5; Rin1-Abl PPI inh: 2.3; LEDGF integ inh: -1.3; UHRF1 binding: -0.9; KLK7 zymogen act: -54.5

How did Cc1ccccc1-n1c(O)cc(=O)[nH]c1=S do in these assays?
Neddyl block: inactive; MBD2 DNA inh: 7.9; Rin1-Abl PPI inh: 0.8; LEDGF integ inh: -8.1; UHRF1 binding: 21.2*; KLK7 zymogen act: -0.3

Results for O=c1c2ccccc2cnn1-c1nc2ccccc2[nH]1 ?
MBD2 DNA inh: 4.9; Rin1-Abl PPI inh: -4.7; LEDGF integ inh: -1.4; UHRF1 binding: -3.3; KLK7 zymogen act: 4.3
